Reference: PubChem BioAssay (NCI)
Values joined by “and” are separate entries in the source; they are usually repeats but may differ in a detail not shown here. Identical values can stand only once. This is part of a sample that, as a whole, favours compounds with a hit. Of some 83,000 tested, about 20% had one in any assay.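 Values shown are percent growth following 48 h exposure of cells in 96-well plates to a single concentration of compound; below 10 was considered active.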 Active and inactive are the calls of the source.

Each molecule was assayed on NCI-H322M lung (assay: NCI-60 one-dose screen, 48 h (100 = growth as untreated, 0 = no growth, -100 = all killed)). Details: 0.25 µM.
Procedure: Growth inhibition of the NCI-H322M human Non-Small Cell Lung tumor cell line is measured as a screen for anti-cancer activity. Cells are grown in 96 well plates and exposed to the test compound for 48 hours. Compounds are tested at a single concentration, which is 10^-5 M for most compounds. The reported endpoint is percent growth (GI% or GIPRCNT), where numbers from 0 - 100% represent growth inhibition, and numbers from -100% - 0 represent cell death. For example, a value of 40 represents 60% growth inhibition. A value of 0 means no net growth occurred over the course of the experiment. A value of -40 indicates 40% of cells at the beginning of the experiment died by the end of the experiment. A value of -100 means all cells are dead at the end of the experiment.
NCI-60 Human Tumor Cell Lines Screen was performed using the standard one-dose NCI protocol, which is described in more detail at https://dtp.cancer.gov/discovery_development/nci-60/default.htm.
Compounds with GIPRCNT values below 10 were considered active. Activity score was based on GIPRCNT using the following formula: […]
Score is 0 for GIPRCNT values of 100 or above, 50 for GIPRCNT values of 0, and 100 for GIPRCNT values of -100.
For `CCCCCCCCCCCCCCCc1ccc(Cl)c(O)c1Cl` (tested in a mixture with another compound), the growth was 61.5% (inactive).

Same assay, conditions: 10 µM
`CC1(C)OB(c2ccc(Cn3cc(F)c(=O)[nH]c3=O)cc2)OC1(C)C` was tested, and the growth was 102% (inactive).
`CCCCCCCCCCCCCCCc1ccc(Cl)c(O)c1Cl` (tested in a mixture with another compound) was tested, and the growth was 107% (inactive).

Same assay, conditions: 10 µM unless noted
For `CC(=O)Nc1cc(S(=O)(=O)O)cc2cc(S(=O)(=O)O)c(N=Nc3ccccc3)c(O)c12`, the growth was 112% (inactive) and 91.9% (inactive).
`CNC(=O)c1cccnc1` was tested, and the growth was 110% (inactive).
For `c1ccc(NCc2ccc3c(c2)OCO3)cc1`, the growth was 114% (inactive) and 99.2% (inactive).
With `CC(=O)Nc1cccc2c1CCCC2` the growth was 113% (inactive) and 98% (inactive).
With `COc1ccc2c(=O)cc(-c3ccccc3)[nH]c2c1` the growth was 66.1% (inactive) and 56.9% (inactive).
`CC1=C[C@H]2c3c(c(O)c(O)c4oc5cc(O)cc(O)c5c(=O)c34)[C@H](c3cc(O)c(O)c4oc5cc(O)cc(O)c5c(=O)c34)[C@H]2C(C)(C)C1` was tested, and the growth was 12.1% (inactive) and -11.1% (active).
With `CC(/C=N/N1C(=O)c2ccccc2C1=O)c1ccccc1` (stereo not given) the growth was 98.1% (inactive).
For `NC(=S)NN=C1CCC(C2CCCCC2)CC1` (stereo not given), the growth was 95.9% (inactive) and 88.2% (inactive).
With `S=C1SCN(Cc2ccccc2)CN1Cc1ccccc1` the growth was 94.5% (inactive).
`Oc1nc(NCCc2ccccc2)sc1/C=C1\C=Nc2ncccc21` was tested, and the growth was 19.6% (inactive) and 5.21% (active).
For `O=Nc1ccc(O)cc1`, the growth was 104% (inactive) and 97.4% (inactive).
For `O=C1c2ccccc2C(=O)c2c(NCCNCCO)ccc(NCCNCCO)c21`, the growth was 7.84% (active) and 19.3% (inactive) and -5.07% (active).
In the case of `COc1cc2c(c(OC)c1OC)-c1ccc(OC)c(=O)cc1[C@@H](NC(C)=O)CC2`, the growth is reported as 47.7% (inactive) and 32.9% (inactive) and 36.1% (inactive).
For `O=C(Nc1ccc(Br)cc1)c1cc(Br)ccc1O`, the growth was -15.9% (active) and 1.23% (active).
For `O=C(CN1CCOCC1)N1CCOCC1`, the growth was 92% (inactive) and 110% (inactive).
With `O=C(N/N=C/c1ccccc1)N/N=C/c1ccccc1` the growth was 103% (inactive) and 116% (inactive).
For `COc1ccccc1/C=N\N=C(N/N=C/c1ccccc1OC)N/N=C/c1ccccc1OC`, the growth was 56.5% (inactive) and 15.1% (inactive).
In the case of `CC12CCC(CC1)C(C)(C)O2`, the growth is reported as 101% (inactive).
For `O=C(Nc1cccc(-n2ccc3c(NC(=O)c4ccccc4)nccc32)c1)c1ccc(Cl)c(C(F)(F)F)c1`, the growth was 22.6% (inactive) and 79.3% (inactive).
`Cc1ccc(S(=O)(=O)Nc2nc3ccccc3nc2Nc2ccc3nsnc3c2)cc1` was tested, and the growth was 58.5% (inactive) and 50.6% (inactive).
`Clc1ccc(SSc2ccc(Cl)cc2)cc1` was tested, and the growth was 95.6% (inactive) and 108% (inactive).
For `CCCCOc1cc(C(=O)NCCN(CC)CC)c2ccccc2n1`, the growth was 100% (inactive) and 94.7% (inactive).
For `N#C/C(=C1C=C/C(=N/O)C(Br)=C/1)c1ccccc1`, the growth was 42.4% (inactive).
`CC(O)Cn1cnc2c1c(=O)n(C)c(=O)n2C` (stereo not given) was tested, and the growth was 96.6% (inactive).
For `CC(C)Cc1ccc(C(C)C(=O)NCc2ccc(Cn3c(=O)sn(CCCCl)c3=O)cc2)cc1` (stereo not given), the growth was 101% (inactive) and 73.9% (inactive).
With `Cc1n[nH]c(=O)n(/N=C\c2c[nH]c3ccccc23)c1=O` the growth was 94.2% (inactive).
`CC(=O)C(/C=N/C(N)=O)=C(/C)O` was tested, and the growth was 113% (inactive).
For `CC(=O)Nc1ccc2cc3ccc(NC(C)=O)cc3nc2c1`, the growth was 64.3% (inactive) and 46.1% (inactive).
In the case of `COC(=O)[C@H]1CCCN1C(=O)C1CCCN1C(=O)[C@@H](Cc1ccccc1)NC(=S)Nc1cc(C(F)(F)F)cc(C(F)(F)F)c1` (stereo not given in full), the growth is reported as 142% (inactive) and 88.4% (inactive).
For `COc1cc2nc(N3CCN(C(=O)C4COc5ccccc5O4)CC3)nc(N)c2cc1OC` (stereo not given), the growth was 123% (inactive) and 75.6% (inactive) and 99.4% (inactive).
`Cc1cc(=O)[nH]c(O)c1C#N` was tested, and the growth was 95.5% (inactive) and 99% (inactive).
With `CN1C(=O)C(N=Nc2ccc([N+](=O)[O-])cc2)SC1=S` (stereo not given) the growth was 62.2% (inactive) and 71.8% (inactive).
`NC(=S)N/N=C(\c1ccc(Br)cc1)C1CC1` was tested, and the growth was 101% (inactive) and 83.7% (inactive).
`COc1cc2c(Nc3ccc(Cl)c(Cl)c3F)ncnc2cc1OCC1C[C@@H]2CN(C)C[C@@H]2C1` (stereo not given in full) was tested, and the growth was -96.4% (active) and 21.5% (inactive).
In the case of `CCOc1ccc2cc(-c3nn(CC4CCNCC4)c4ncnc(N)c34)ccc2c1`, the growth is reported as 91.6% (inactive) and 75.4% (inactive).
For `c1ccc2cc(C[n+]3ccn(Cc4ccc5ccccc5n4)c3)ccc2c1`, the growth was 34.8% (inactive) and 75% (inactive).

Same assay, conditions: 50 µM
In the case of `CC1(C)OB(c2ccc(Cn3cc(F)c(=O)[nH]c3=O)cc2)OC1(C)C`, the growth is reported as 86.4% (inactive).
